In the library only some 4.8% were active in any assay of this set; here they are far more common.
hcDAF-12 act – H. contortus DAF-12 activation, primary screen | HEK293 hcDAF-12 lit1-tk-luc reporter, luminescence; 0% DMSO, 100% Δ7-dafachronic acid | activation, % at 6.8 µM | 370,000 tested, 1.4% active | AID 652067;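 active = activation above the mean of all tested compounds plus 3 SD, cut at about 5.5% in these data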;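 also: 100% = response to 3 µM Δ7-dafachronic acid high control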
SMARCA2 act – increases SMARCA2 function in MMTV reporter cells; MG213 cells, MMTV-luciferase reporter, dexamethasone, overnight; activation, % at 9.1 µM; 370,000 tested, 1% active; in the data active = activation above about 7.8%;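 also: 0% = vehicle wells and 100% = reference activator wells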
ssDAF12 agonist – activators of S. stercoralis DAF-12 nuclear receptor. 370,000 tested, 1% active. activation, % at 6.8 µM. HEK293 ssDAF-12/GRIP1 lit1-tk-luc reporter, luminescence; % of 3 µM dafachronic acid response. AID 652126;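 active = activation above the mean over all tested compounds plus 3 SD, cut at about 0.9% in these data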;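 also: 0% = DMSO-only wells and 100% = 3 µM delta7-dafachronic acid wells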
DAX1 inh-1 – inhibitors of DAX1 repression of SF-1 activated StAR promoter | inhibition, % at 6.8 µM | HEK293T StAR-luciferase reporter, SF-1/DAX-1 repression relief | 370,000 tested, 1.1% active;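 active = inhibition above the mean over all tested compounds plus 3 SD, cut at about 3.6% in these data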;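 also: 0% = DAX-1 cells with DMSO and 100% = cells lacking DAX-1 with DMSO; higher inhibition means more luminescence from relief of DAX-1 repression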
DAX1 inh-2 – inhibitors of human orphan nuclear receptor DAX1 (NR0B1). HEK293 Gal4-DAX1 luciferase reporter, luminescence. inhibition, % at 6.75 µM. P51843. 340,000 tested, 0.99% active. AID 504766;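 active = inhibition above the mean over all tested compounds plus 3 SD, cut at about 4.2% in these data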;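 also: 0% = DAX1-transfected cells with DMSO and 100% = empty-vector control cells with DMSO; inhibition shows as a rise in luminescence from relieved DAX1 repression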
hgDAF12 agonist – hgDAF-12 agonism, primary luciferase screen; 370,000 tested, 1.8% active; HEK293 GAL4-hgDAF12 UAS-luciferase reporter, agonist luminescence; normalized to butyrate control; activation, % at 6.8 µM;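 active = activation above a cutoff set at the mean of all screened compounds plus 3 SD, cut at about 10% in these data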;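 also: 0% = DMSO wells and 100% = sodium butyrate wells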
DAX1 conf – confirmation of human DAX1 (NR0B1) inhibitors; HEK293T StAR-promoter luciferase reporter, SF-1/DAX-1 repression; inhibition, % at 6.8 µM; AID 652134; 2,400 tested, 87% active; shares compounds with DAX1 inh-1;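 active = inhibition above the average of every tested compound plus 3 SD, cut at about 3.8% in these data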;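 also: 0% = DAX-1 cells with DMSO and 100% = no DAX-1 control cells with DMSO; active compounds raise luminescence by relieving repression of the StAR reporter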
Target sequence (P51843 whole entry, looked up): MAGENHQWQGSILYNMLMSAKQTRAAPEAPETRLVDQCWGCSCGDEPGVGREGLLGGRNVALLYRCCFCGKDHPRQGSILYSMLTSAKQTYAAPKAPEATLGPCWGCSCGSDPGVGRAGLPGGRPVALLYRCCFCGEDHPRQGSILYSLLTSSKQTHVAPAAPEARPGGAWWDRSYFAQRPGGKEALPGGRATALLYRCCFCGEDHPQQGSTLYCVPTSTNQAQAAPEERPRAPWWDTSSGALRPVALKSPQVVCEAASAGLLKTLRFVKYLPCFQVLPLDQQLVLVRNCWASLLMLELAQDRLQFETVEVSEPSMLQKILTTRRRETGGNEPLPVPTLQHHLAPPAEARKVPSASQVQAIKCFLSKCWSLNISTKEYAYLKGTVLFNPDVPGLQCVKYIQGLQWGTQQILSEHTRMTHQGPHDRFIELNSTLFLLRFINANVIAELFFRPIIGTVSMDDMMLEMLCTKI
SF1 mutant ctr – nonselective inhibitor or artifact in SF-1 mutant DAX1 counter-screen; shares compounds with DAX1 inh-1; HEK293 StAR-luciferase, SF-1 AF2 mutant, luminescence; inhibition, % at 6.8 µM; 2,400 tested, 78% active; AID 652136;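 active = inhibition above the mean of all tested compounds plus 3 SD, cut at about 3% in these data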;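 also: 0% = DAX-1 transfected cells with DMSO and 100% = cells without DAX-1 with DMSO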
SMARCA2 conf – SMARCA2 activation, confirmation screen | shares compounds with SMARCA2 act | MG213 cells, MMTV-luciferase with dexamethasone, luminescence, overnight; MG213 cells expressing E1A, Rb sequestered; DMSO wells 0%, reference activator 100% | activation, % at 9.1 µM | 3,500 tested, 30% active | AID 652260;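 active = activation above its plate's cutoff, the mean activation of tested wells plus 3 SD, cut at about 7.9% in these data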
GAL4-VP16 Luc – activates GAL4-VP16 luciferase, flagging SMARCA2 activator hits | 3,500 tested, 41% active | shares compounds with SMARCA2 act | activation, % at 9.1 µM | AID 686939 | HEK293 GAL4-VP16 pG5luc reporter, luciferase luminescence; scaled: DMSO wells 0%, SAHA wells 100%;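 active = activation above the solvent-only control well mean plus 3 SD, averaged across control plates, cut at about 5.2% in these data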
LXR ag – activates human LXR-beta, counter-screen for hcDAF-12 agonists; shares compounds with hcDAF-12 act; HEK293 Gal4-LXR tk-luc reporter, luminescence, 24 h; normalized: DMSO 0%, positive control 100%; activation, % at 6.8 µM; 3,400 tested, under 10 active;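 active = mean percent activation of the reporter above a cutoff set as the average over tested compounds plus their standard deviation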
hcDAF12 conf – confirmation of H. contortus DAF-12 agonists | shares compounds with hcDAF-12 act | HEK293 hcDAF-12 lit1-tk-luc reporter, luminescence; % of Δ7-dafachronic acid response | activation, % at 6.8 µM | 3,400 tested, 61% active | AID 743032;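 active = mean activation across triplicate tests above the threshold derived from the earlier primary screen, cut at about 5.5% in these data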;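 also: 0% = DMSO only wells and 100% = 3 µM Δ7-dafachronic acid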
* hit, by the source's call; . = no result shown; ! = not confirmed by another sample.

SMILES	hcDAF-12 act	SMARCA2 act	ssDAF12 agonist	DAX1 inh-1	DAX1 inh-2	hgDAF12 agonist	others
C=C1[C@@H](C)C2[C@H](Cc3ccccc3)NC(=O)[C@]23[C@H](OC(C)=O)/C=C/[C@@](C)(O)C(=O)[C@@H](C)C/C=C/[C@H]3[C@@H]1O (stereo partly specified)	1	6	0	13*	.	-2	DAX1 conf=17*;SF1 mutant ctr=-2
Cc1ccc(N)c(C(=O)c2ccc(Br)cc2)c1	0	2	-1	0	1	6
Cc1ccc(OCCOc2cccc(C=C3C(=O)NC(=O)NC3=O)c2)c(C)c1	4	4	1.4*	2	-4	11*
C=C1C(C)C2C(Cc3ccccc3)NC(=O)C23C(OC(C)=O)C=CC(C)(O)CC(C)CC=CC3C1O (stereo unspecified)	1	14*	-1	3.8*	4.2*	-3	SMARCA2 conf=14*;GAL4-VP16 Luc=5
COc1cccc(NC2=NCCS2)c1	-1	-5	-1	0	.	2
CCN1C(=O)/C(=C/c2ccc3c(c2)CCN3CCCCl)C(=O)NC1=S	3	1	1.7*	-1	0	2
CCNC(=O)NC(=O)C(C)OC(=O)c1c(C)nn(Cc2ccccc2)c1Cl (stereo unspecified)	-1	-1	-2	0	6.3*	-1
O=C1C(=O)N(c2ccccc2)P(=O)(N(CCCl)CCCl)N1c1ccccc1	5	3	0	8.1*	3	12*	DAX1 conf=6.2*;SF1 mutant ctr=3.0*
O=C1NC(=S)N(C2CC2)C(=O)/C1=C/c1ccc2c(c1)CCN2CCCCl	4	1	1	-1	0	6
Cc1ccc(N)c(N)c1	3	-3	0	6.6*	-2	10	DAX1 conf=5.5*;SF1 mutant ctr=3.2*
C[C@H](NC(=O)OCc1ccccc1)C(=O)NC(Cc1ccccc1)P(=O)(Oc1ccccc1)Oc1ccccc1 (stereo partly specified)	-2	-2	-1	-1	.	2
O=C(NCCN1CCC2(CC1)C(=O)NCN2c1ccccc1)c1cccs1	2	-5	-1	0	.	3
COc1cc(C2c3cc(O)c(OC)cc3CC3C(=O)OCC32)ccc1O (stereo unspecified)	-1	-2	-1	1	4.8*	-2
CN1C2CCC1C(C(=O)Oc1ccccc1)C(c1ccc(Cl)cc1)C2 (stereo unspecified)	-1	-5	-1	0	.	-1
COC1CC=C2CCN3CCC4=C(CC(=O)OC4)C23C1 (stereo unspecified)	1	-2	-1	0	.	-1
O=C(c1cc2cc3ccc(Cl)cc3nc2o1)N1CCC2(CC1)OCCO2	0	2	0	0	0	-1
O=C(c1cc2cc(Cl)ccc2[nH]1)N1CCC2(CC1)OCCO2	6.4*	4	1	4.6*	1	6	DAX1 conf=3;SF1 mutant ctr=3.8*
c1ccc(-c2nc3ccccc3nc2-c2ccc(CN3CCC(n4nnc5ccccc54)CC3)cc2)cc1	-2	-3	-2	-4	.	-1
CCOc1cc(C=C2C(=O)NC(=O)NC2=O)ccc1OS(=O)(=O)c1ccccc1	.	.	.	.	1	.
O=C(CN1CC(c2ccccc2)CC1=O)Nc1ccc(F)cc1 (stereo unspecified)	-2	-1	-2	-1	5.2*	2
O=[N+]([O-])c1ccc(N(CCO)CCO)c2c1no[n+]2[O-]	-5	15*	-3	-6	-5	-11	SMARCA2 conf=13*;GAL4-VP16 Luc=1
C/C(=N\NC(=O)c1ccccc1)c1c(O)n(C2CCCCC2)c(=O)[nH]c1=O	4	-1	0	6.0*	1	10	DAX1 conf=2;SF1 mutant ctr=2
CNC(=O)Oc1cccc(-c2cn3cc(Cl)ccc3n2)c1	15*	4	2.5*	5.8*	-6	13*	DAX1 conf=14*;SF1 mutant ctr=5.1*;LXR ag=2;hcDAF12 conf=16*
COc1ccc(C(=O)C2CCCN(CCc3ccccc3)C2)cc1OC (stereo unspecified)	3	-1	0	6.3*	.	1	DAX1 conf=6.0*;SF1 mutant ctr=3.7*
CC(NC(=O)OCc1ccccc1)[P+](=O)O (stereo unspecified)	-2	0	0	0	.	-2
SMILES	hcDAF-12 act	SMARCA2 act	ssDAF12 agonist	DAX1 inh-1	DAX1 inh-2	hgDAF12 agonist	others
NNCc1ccccc1	3	-4	-1	5.0*!	0	2	DAX1 conf=2;SF1 mutant ctr=2.9*
COc1cc(C2c3cc4c(c(O)c3CC3COC(=O)C32)OCO4)cc(OC)c1OC (stereo unspecified)	-1	4	0	3	1	-7
Nc1nonc1OCCCCOc1nonc1N	-2	-2	3.3*	0	1	-1
O=C1NC(=O)C(=Cc2cccc(OCCOc3ccccc3)c2)C(=O)N1	6	5	0	1	0	11*
COc1ccc(OC(=O)N(C)C[C@H]2OCc3cnnn3CCCC(=O)N([C@@H](C)CO)C[C@@H]2C)cc1	-1	2	0	0	.	1
COc1ccccc1N1CCN(Cc2ccc(Br)s2)CC1	-1	1	1	-1	6.5*	1
COc1ccccc1N1CCN(Cc2ccccc2)CC1	0	1	-2	0	0	1
Nc1c2c(nc3sc4c(c13)CCCC4)CCCC2	0	4	-2	1	0	11*
C=C1[C@@H](C)[C@H]2[C@H](Cc3ccccc3)NC(=O)[C@]23OC(=O)/C=C/[C@H](O)CCC[C@@H](C)C/C=C/[C@H]3[C@@H]1O	-2	-4	-1	-4	-2	-7
